Mtb betalactam: beta-lactam sensitization of Mtb H37Rv. 330,000 compounds, 0.27% hits. M. tuberculosis H37Rv growth with meropenem, percent inhibition. inhibition, % at 25 µM; call rule not given here;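 also: growth measured after seven days incubation then overnight dye step; 0% = bacteria only wells and 100% = bacteria with antibiotic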
Rv3671c inh: inhibits the M. tuberculosis serine protease Rv3671c | AID 2606 | inhibition, % at 5.96 µM | 320,000 compounds, 0.048% hits; in the data active = inhibition above about 38%;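 also: extracellular domain of Rv3671c used as enzyme; 0% = enzyme with DMSO and 100% = no enzyme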
Target sequence (P9WHR9 whole entry, looked up, the tested form may be a part): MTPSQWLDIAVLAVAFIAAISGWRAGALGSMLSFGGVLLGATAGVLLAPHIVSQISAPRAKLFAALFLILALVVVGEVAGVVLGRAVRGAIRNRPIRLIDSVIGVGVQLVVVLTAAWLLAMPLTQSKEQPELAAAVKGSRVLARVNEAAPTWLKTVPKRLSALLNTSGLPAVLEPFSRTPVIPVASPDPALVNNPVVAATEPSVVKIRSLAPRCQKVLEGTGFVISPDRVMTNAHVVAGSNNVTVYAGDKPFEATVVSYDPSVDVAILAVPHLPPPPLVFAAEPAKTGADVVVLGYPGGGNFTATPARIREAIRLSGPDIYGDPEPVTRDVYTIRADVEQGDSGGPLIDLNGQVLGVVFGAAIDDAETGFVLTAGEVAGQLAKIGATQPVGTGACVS
RecA intein inh: Mtb RecA intein splicing inhibition. P9WHJ3. cell-free RecA intein splicing, fluorescence. inhibition, % (concentration not given with the values). 290,000 compounds, 0.75% hits; in the data active = inhibition above about 30%; inconclusive = no clear call, values can overlap the other calls;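 also: 0% = vehicle wells and 100% = reference inhibitor control wells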
CCHF vOTU inh-1: CCHFV vOTU protease inhibition; Pep-AMC fluorescence; inhibition, % at 11.5 µM; 370,000 compounds, 0.55% hits; AID 651958; also: 0% = vehicle wells with enzyme and 100% = no enzyme wells
Mtb UGM inh: blocks M. tuberculosis UGM enzyme | P9WIQ1 | purified UGM, fluorescence polarization probe displacement | AID 504406 | inhibition, % at 10 µM | 320,000 compounds, 0.06% hits; in the data active = inhibition above about 10%, passing the limit was not always enough; inconclusive = no clear call, values can overlap the other calls
CCHF vOTU inh-2: CCHFV vOTU protease inhibition, confirmation; inhibition, % at 11.5 µM; AID 686976; Recombinant CCHFV vOTU, Pep-AMC fluorescence; shares compounds with CCHF vOTU inh-1; 1,900 compounds, 17% hits
* = called active by the depositor; ? = inconclusive; / = not tested or not shown. The list is not random: actives were taken first. Their share in the collection is about 1.2%. Rule as the data show it, unless noted: active = inhibition above about 30%; inactive = the rest.

SMILES	Mtb betalactam	Rv3671c inh	RecA intein inh	CCHF vOTU inh-1	Mtb UGM inh	CCHF vOTU inh-2
CCCCNC(=O)c1ccc2nc(-c3ccco3)c(-c3ccco3)nc2c1	1	5	-1	48*	-2	8
CCCCNS(=O)(=O)/C=C/c1ccc(F)cc1CNC(=O)OC(C)(C)C	/	/	/	10	/	/
O=C(CN1C(=O)N/C(=C\c2ccccc2OCc2ccc(C(=O)O)cc2)C1=O)Nc1ccc(F)cc1	4	-23	2	32*	1	-12
C=CCC[C@H](Cc1ccc(F)cc1)C(=O)OC[C@@H](Cc1c[nH]c2ccccc12)NC(=O)[C@@H](CC=C)CC(=O)N(CCO)Cc1ccccc1	3	-4	/	32*	0	8
CC(=O)c1c(C)[nH]c(C(=O)CN(C)CC(=O)Nc2ccccc2Cl)c1C	-3	-6	/	7	-2	/
O=C(c1cccc(Oc2ccccc2)c1)N1CCC(Oc2cccnc2)CC1	/	/	/	-3	/	/
CCOc1cc(/C=C2/C(=N)N3N=C(CC)SC3=NC2=O)ccc1OC(=O)c1ccco1	75	-2	21	6	-3	/
CCOc1ccc(NC(=O)N(CCN2CCOCC2)Cc2ccc3c(c2)CCCN3CC)cc1	-13	-1	-6	41*	0	-17
CCCC(=O)N1CCC[C@]2(CC[C@H](CCC#N)O2)C1	/	/	/	-3	/	/
O=C1NC(c2ccc(-c3ccccc3[N+](=O)[O-])o2)C(C(=O)c2ccc(F)cc2)C(O)(C(F)(F)F)N1 (stereo unspecified)	14	-34	83*	42*	1	5
O=C(NCc1ccco1)c1ccccc1Nc1ccc(F)cc1	-3	-7	10	31*	0	-5
CN(CCOC(=O)c1cc2ccccc2o1)C1CN(Cc2cn(Cc3cccc(F)c3)nn2)S(=O)(=O)C1 (stereo unspecified)	/	/	/	-9	/	/
Cc1[nH]oc(=O)c1N=Nc1c(Cl)cccc1Cl	68	-2	-2	36*	-1	-4
COc1cc(CN2CCN(C(C)C)C(CCO)C2)ccc1OCc1ccccc1 (stereo unspecified)	-8	-8	-3	30*	-1	-5
CCC(=O)c1ccc(OCc2ccccc2)c(OC)c1	4	2	1	11	-3	/
COc1ccc(NS(=O)(=O)c2ccc(O)c(NC(=O)c3ccc(S(=O)(=O)N4CCCC4)cc3)c2)cc1	-10	-9	/	34*	0	-6
O=S(=O)(Nc1cccc2ccccc12)c1ccccc1	-1	4	0	-2	/	/
Cc1cc(=O)[nH]c(SCC(=O)Nc2cccc(Cl)c2F)n1	/	/	/	5	/	/
Nn1c(Cc2ccccc2)n[nH]c1=S	5	1	0	-11	1	/
O=C(NCc1ccccc1)c1ccc2nc(-c3ccco3)c(-c3ccco3)nc2c1	2	0	-4	49*	1	-1
COc1ccccc1C(=O)N1CCCC(C)(C(=O)NS(=O)(=O)C2CC2)C1 (stereo unspecified)	/	/	/	30*	/	-18
CCNC(=O)N(C)[C@H]1C[C@H]2c3[nH]c4cccc(-c5ccc6c(c5)OCO6)c4c3CCN2C[C@H]1[C@H](C)O	/	/	/	-7	/	/
C=CCN1[C@H](CC(C)C)COc2cc(N3CCCC3)ccc2S1(=O)=O	/	/	/	9	/	/
O=C(O)Cn1cc(/C=N/NC(=O)c2cc3cc(Br)ccc3o2)c2ccccc21	84	8	-2	31*	4	-1
CC(C)C[C@H]1COc2ccc(Cl)cc2S(=O)(=O)N1Cc1cn(Cc2ccc(C(F)(F)F)cc2)nn1	/	/	/	1	/	/
SMILES	Mtb betalactam	Rv3671c inh	RecA intein inh	CCHF vOTU inh-1	Mtb UGM inh	CCHF vOTU inh-2
O=C(c1cc2ccccn2n1)N1CCN(c2cccc(C(F)(F)F)c2)CC1	-4	-3	-7	-14	0	/
Cc1nc(N2CCN(C(=O)c3ccco3)CC2)c2c3c(sc2n1)CCCC3	88	-8	7	12	0	/
CCCCCCCCN1C(=O)[C@H](CC(=O)N2CCN(C(=O)C3CC3)CC2)C[C@@]2(C(=O)OC)CC(C)(C)CC=C12	/	/	/	31*	/	19
Cc1ccc(F)cc1-c1cc(C(=O)NCc2cc(C(F)(F)F)cc(C(F)(F)F)c2)[nH]n1	/	/	/	30*	/	5
COc1nccnc1NS(=O)(=O)c1ccc(NC(=S)NC(=O)/C=C/c2ccc(F)cc2)cc1	-4	-1	1	38*	2	-14
NC(=S)Nc1cccc2cccnc12	93	1	-1	-6	1	/
O=C1C(Nc2ccccc2)=C(N2CCCCC2)C(=O)c2ccccc21	40	-137	46*	101*	-1	87*
Cc1[nH]nc2c1C(C(C)c1ccccc1)C(C#N)=C(N)O2 (stereo unspecified)	-1	5	-1	5	1	/
OC(c1ccccc1)(c1ccccc1)C1CCN(CCCOc2ccc(OC(F)(F)F)cc2)CC1	/	/	/	31*	/	-1
O=C(CCCCl)Nc1c2c(nn1-c1ccccc1)CSC2	-3	-5	2	0	-1	/
O=C(Cn1cnc2ccccc2c1=O)NCCC(=O)Nc1ccc(F)cc1	2	6	-2	56*	0	-16
O=c1c2ccccc2[nH]n1[C@@H](Cc1ccccc1)Cn1cc(-c2ccc(-c3ccccc3)cc2)nn1	/	/	/	13	/	/
COc1ccc2[nH]c3c(c2c1)CCN[C@]31C(=O)N(C)c2ccc(Br)cc21	/	/	/	2	/	/
CCCCC[C@@H](C)N1C[C@@H](COCc2ccccc2)Oc2cc(N3CC[C@@H](O)C3)ccc2S1(=O)=O	/	/	/	31*	/	-4
CCCn1c(NC(=O)c2ccccc2)nc(Cc2ccccc2)c1Cc1ccccc1	/	/	/	11	/	/
CCC(=O)NC(=S)Nc1ccc(NC(=O)COc2ccc(Cl)c(C)c2)cc1	97	-49	-2	14	1	/
C#CCNC(=O)C[C@@H]1C[C@@]2(C(=O)OC)CC(C)(C)CC=C2N(CCCCCCCC)C1=O	/	/	/	31*	/	8
CCOC(=O)CC[C@H]1CC[C@]2(CCCN(C(=O)c3cccnc3)C2)O1	/	/	/	-5	/	/
CCCCc1c(-c2ccc(F)cc2F)ncn1CCc1ccccc1OC	/	/	/	40*	/	5
CCCCCCSC1=C(C#N)C(=O)NC2(CCCCC2)S1	2	-3	5	35*	4	-3
CC(C)Oc1cccc(C(=O)C2CCCN(C(=O)c3cc(C(F)(F)F)[nH]n3)C2)c1 (stereo unspecified)	-7	-8	-1	28	1	/
O=S(=O)(Nc1cc(Sc2ncn[nH]2)c(O)c2ccccc12)c1ccccc1	/	/	/	105*	/	97*
O=C1C2=C(c3ccccc31)[N+](=O)[C@@H]1CCCC[C@@H]1N2[O-]	-4	-25	/	74*	-1	27
CC(C)N1Cc2nnn(Cc3ccccc3)c2-c2ccccc2S1(=O)=O	/	/	/	8	/	/
CCOc1ccc2c(c1)C(C)=CC(C)(C)N2	4	-21	/	40*	2	-105

Screening data as filed in PubChem BioAssay.
